Several values for one entry are separate records, joined by “and”; a condition that tells them apart may be missing. Identical values can stand only once. Records with an inconclusive call do not appear. Where a call stands in place of a potency, no number is given. Activity calls are given as the source filed them. Calls follow the shape of the dose curve; as a rule, active = well fitted cell-killing curve with a large enough effect; inconclusive = small, poorly fitted or top-dose-only effect; inactive = no such curve, though single readings can be large or run the other way.
Potency is read from the fitted curve at half-maximal effect.

The nature of the first experiment: qHTS of pediatric cancer cell lines to identify multiple opportunities for drug repurposing: Primary screen for SJ-GBM2 cells (AID 1347091). The conditions noted are these: SJ-GBM2 viability, CellTiter-Glo luminescence, 48 h; series mostly up to 46 µM. In a few lines:
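Cell viability, CellTiter-Glo luminescence; 500-1,000 cells/well, 8- or 11-point titration, 48 h compound exposure at 37 degrees C, 5% CO2. Controls: DMSO neutral, bortezomib 2.3 µM final as positive.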
In general terms: qHTS replaces the single test concentration by a dilution series.
`NN=C(N)N`: the Potency entry was “inactive”.

Take `CN1CCN(C(=O)O[C@H]2c3nccnc3C(=O)N2c2ccc(Cl)cn2)CC1`: the Potency result is “inactive”.

For the compound `CC1NCCOC1c1ccccc1` (configuration not stated), the Potency entry was “inactive”.

For the compound `CC(C)=CC1C(C(=O)OCc2cccc(Oc3ccccc3)c2)C1(C)C` (configuration not stated), the Potency entry is “inactive”.

For `NCCc1cc(O)c(O)cc1O`, the Potency entry was “inactive”.

Regarding `CCN(CC)C(=O)N[C@@H]1C=C2c3cccc4[nH]cc(c34)C[C@@H]2N(C)C1`, the Potency entry is “inactive”.

Consider `CCCC(C)(COC(N)=O)COC(=O)NC(C)C` (configuration not stated), for which the Potency entry was “inactive”.

Regarding `O=[N+]([O-])c1cc([As](=O)(O)O)ccc1O`, the Potency entry is “inactive”.

For `COc1ccc(C(=O)c2c(C)n(CCN3CCOCC3)c3ccccc23)cc1`, the Potency result was “inactive”.

Turning to `CCC(C(N)=O)N1CCCC1=O` (configuration not stated), the Potency result was “inactive”.

`C=C1CC[C@@]2(O)[C@H]3Cc4ccc(O)c5c4[C@@]2(CCN3CC2CC2)[C@H]1O5`: the Potency result was “inactive”.

For `Nc1ccncc1`, the Potency entry was “inactive”.

Consider `CC(C)NCC(O)c1ccccc1Cl` (configuration not stated), for which the Potency entry is “inactive”.

Take `CCCN1CCC[C@@H]2Cc3nc(N)ncc3C[C@H]21`: the Potency entry is “inactive”.

Take `N[C@@H](Cc1ccc(N(CCCl)CCCl)cc1)C(=O)O`: the Potency was 2.64 µM (active).

As to `CCCN1CCC[C@@H]2Cc3[nH]ncc3C[C@H]21`, the Potency result was “inactive”.

Turning to `CC(=O)[C@H]1CC[C@H]2[C@@H]3CC[C@H]4C[C@](C)(O)CC[C@]4(C)[C@H]3CC[C@]12C`, the Potency result is “inactive”.

Turning to `Oc1cc(Cl)ccc1Oc1ccc(Cl)cc1Cl`, the Potency is 4.42 µM (active).

`N[C@@H](Cc1ccc(Oc2cc(I)c(O)c(I)c2)c(I)c1)C(=O)O`: the Potency result is “inactive”.

`Clc1cccc(N2CCNCC2)c1`: the Potency entry is “inactive”.

With `C#CCN(C)[C@H](C)Cc1ccccc1`, the Potency result is “inactive”.

Take `CC(C)(C)NCC(O)c1cc(Cl)c(N)c(Cl)c1` (configuration not stated): the Potency result was “inactive”.

As to `CC[C@@H](CO)NC(=O)[C@@H]1C=C2c3cccc4[nH]cc(c34)C[C@H]2N(C)C1`, the Potency entry was “inactive”.

For `NP(N)(=O)NC(=O)c1ccc(F)cc1`, the Potency entry was “inactive”.

As for `CCN(CC)CCOC(=O)C(O)(c1ccccc1)c1ccccc1`, the Potency entry was “inactive”.

As for `Cc1cccc(C)c1NC(=O)CN1CCCC1=O`, the Potency result was “inactive”.

In the case of `CN1C(=S)CN=C(c2ccccc2)c2cc(Cl)ccc21`, the Potency entry was “inactive”.

In the case of `N[C@@H]1C[C@H]1c1ccccc1`, the Potency result is “inactive”.

For `CC[N+](CC)(CC)CC`, the Potency result was “inactive”.

In the case of `Fc1ccc(C(OCCN2CCN(CCCc3ccccc3)CC2)c2ccc(F)cc2)cc1`, the Potency was 20.9 µM (active) and 16.8 µM (active).

For `CCCC1CCCCN1` (configuration not stated), the Potency result was “inactive”.

For the compound `C#CCOC(C(=O)OCCN(C)C)(c1ccccc1)c1ccccc1`, the Potency entry is “inactive”.

In the case of `CN(C)CCc1ccc(O)cc1`, the Potency entry is “inactive”.

Take `CCN(C(C)=O)c1cccc(-c2ccnc3c(C#N)cnn23)c1`: the Potency entry was “inactive”.

On to `CC(=O)Nc1cc([As](=O)(O)O)ccc1O`, for which the Potency entry is “inactive”.

Regarding `NCC1(CC(=O)O)CCCCC1`, the Potency entry is “inactive”.

A further experiment is described as follows: qHTS of pediatric cancer cell lines to identify multiple opportunities for drug repurposing: Primary screen for A673 cells (AID 1347092). Also: nearly all actives have a fitted effect of over 45% in size. To be noted: A673 Ewing sarcoma viability, CellTiter-Glo ATP luminescence, 48 h; series mostly up to 46 µM. In a few lines:
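A673 cells (500-1,000 cells/well) were treated 48 hours at 37 degrees C with compounds at 11-point (0.78 nM to 46 µM) or 8-point (0.59 nM to 46 µM) dilutions. Viability read by CellTiter-Glo luminescence; concentration-response curves fitted.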
As to `NN=C(N)N`, the Potency entry was “inactive”.

In the case of `CN1CCN(C(=O)O[C@H]2c3nccnc3C(=O)N2c2ccc(Cl)cn2)CC1`, the Potency entry was “inactive”.

For `CC1NCCOC1c1ccccc1` (configuration not stated), the Potency result was “inactive”.

Take `CC(C)=CC1C(C(=O)OCc2cccc(Oc3ccccc3)c2)C1(C)C` (configuration not stated): the Potency result was “inactive”.

Take `NCCc1cc(O)c(O)cc1O`: the Potency result was “inactive”.

As to `CCN(CC)C(=O)N[C@@H]1C=C2c3cccc4[nH]cc(c34)C[C@@H]2N(C)C1`, the Potency entry was “inactive”.

Regarding `CCCC(C)(COC(N)=O)COC(=O)NC(C)C` (configuration not stated), the Potency result is “inactive”.

Regarding `O=[N+]([O-])c1cc([As](=O)(O)O)ccc1O`, the Potency entry is “inactive”.

Consider `COc1ccc(C(=O)c2c(C)n(CCN3CCOCC3)c3ccccc23)cc1`, for which the Potency entry was “inactive”.

For the compound `CCC(C(N)=O)N1CCCC1=O` (configuration not stated), the Potency entry was “inactive”.

Take `C=C1CC[C@@]2(O)[C@H]3Cc4ccc(O)c5c4[C@@]2(CCN3CC2CC2)[C@H]1O5`: the Potency result is “inactive”.

As for `Nc1ccncc1`, the Potency result was “inactive”.

Turning to `CC(C)NCC(O)c1ccccc1Cl` (configuration not stated), the Potency entry is “inactive”.

Take `CCCN1CCC[C@@H]2Cc3nc(N)ncc3C[C@H]21`: the Potency entry is “inactive”.

As to `N[C@@H](Cc1ccc(N(CCCl)CCCl)cc1)C(=O)O`, the Potency is 6.68 µM (active) and 5.9 µM (active).

Take `CCCN1CCC[C@@H]2Cc3[nH]ncc3C[C@H]21`: the Potency entry is “inactive”.

`CC(=O)[C@H]1CC[C@H]2[C@@H]3CC[C@H]4C[C@](C)(O)CC[C@]4(C)[C@H]3CC[C@]12C`: the Potency result was “inactive”.

Consider `Oc1cc(Cl)ccc1Oc1ccc(Cl)cc1Cl`, for which the Potency is 39.4 µM (active).

For the compound `N[C@@H](Cc1ccc(Oc2cc(I)c(O)c(I)c2)c(I)c1)C(=O)O`, the Potency entry was “inactive”.

For the compound `Clc1cccc(N2CCNCC2)c1`, the Potency result is “inactive”.

In the case of `C#CCN(C)[C@H](C)Cc1ccccc1`, the Potency entry was “inactive”.

As for `CC(C)(C)NCC(O)c1cc(Cl)c(N)c(Cl)c1` (configuration not stated), the Potency entry was “inactive”.

For `CC[C@@H](CO)NC(=O)[C@@H]1C=C2c3cccc4[nH]cc(c34)C[C@H]2N(C)C1`, the Potency entry was “inactive”.

`NP(N)(=O)NC(=O)c1ccc(F)cc1`: the Potency entry is “inactive”.

For `CCN(CC)CCOC(=O)C(O)(c1ccccc1)c1ccccc1`, the Potency entry was “inactive”.

`Cc1cccc(C)c1NC(=O)CN1CCCC1=O`: the Potency result was “inactive”.

For the compound `CN1C(=S)CN=C(c2ccccc2)c2cc(Cl)ccc21`, the Potency result was “inactive”.

`N[C@@H]1C[C@H]1c1ccccc1`: the Potency result is “inactive”.

Take `CC[N+](CC)(CC)CC`: the Potency result is “inactive”.

On to `Fc1ccc(C(OCCN2CCN(CCCc3ccccc3)CC2)c2ccc(F)cc2)cc1`, for which the Potency was 14.8 µM (active).

Take `CCCC1CCCCN1` (configuration not stated): the Potency result is “inactive”.

For `C#CCOC(C(=O)OCCN(C)C)(c1ccccc1)c1ccccc1`, the Potency entry is “inactive”.

On to `CN(C)CCc1ccc(O)cc1`, for which the Potency entry is “inactive”.

`CCN(C(C)=O)c1cccc(-c2ccnc3c(C#N)cnn23)c1`: the Potency entry is “inactive”.

With `CC(=O)Nc1cc([As](=O)(O)O)ccc1O`, the Potency entry is “inactive”.

For `NCC1(CC(=O)O)CCCCC1`, the Potency entry was “inactive”.
